Hsp70 act: transcriptional activators of Hsp70. activation, % at 10 µM. HeLa Hsp70 promoter luciferase reporter, luminescence; scaled: vehicle 0, proteasome-inhibitor control 100%. 200,000 tested, 0.04% active;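 active = activation above the mean across all tested compounds plus 3 SD, cutoff set per campaign, cut at about 5.5% in these data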;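 also: 100% = MG132 at 30 µM as the positive control and 0% = DMSO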
S1P4 ag: agonists of human S1P4 receptor; O95977; S1P4-expressing cell line, agonist reporter assay; activation, % at 4.98 µM; 220,000 tested, 0.35% active; AID 1509; in the data active = activation above about 11%;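 also: 0% = DMSO vehicle and 100% = reference agonist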
INS promoter inh: TRM-6 insulin promoter activity inhibition | 130,000 tested, 0.9% active | TRM-6 cells (human fetal islet line), insulin promoter-eGFP reporter, imaging; reporter expression induced with tamoxifen | AID 1273 | inhibition, % at 2 µM;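 active = inhibition above the mean plus 3 SD, with well images judged a real hit on visual review, cut at about 60% in these data, passing the limit was not always enough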
S1P4 antagonist: blocks the human S1P4 receptor | S1P4-expressing cells, antagonist mode, reporter read-out | 220,000 tested, 0.26% active | inhibition, % at 4.98 µM | O95977; in the data active = inhibition above about 29%;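 also: 0% = wells stimulated with agonist and 100% = vehicle wells without agonist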
Insulin prom up: MIN6 insulin promoter up-regulation. MIN6 insulin promoter-GFP reporter, high-content imaging; active compounds read high. z-score at 5 µM. 190,000 tested, 0.3% active. AID 1625;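 active = z-score above 3 at 5 µM with at least 500 cells counted in the well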
S1P3 antag: blocks the human S1P3 receptor; AID 485; 170,000 tested, 0.27% active; inhibition, % at 4.98 µM; CHO S1P3 NFAT-BLA reporter, FRET fluorescence, antagonist mode;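 active = inhibition above the plate cutoff, the mean inhibition of test wells on that plate plus 3 SD, cut at about 28% in these data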;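 also: cells challenged with S1P at its EC80 of 0.8 µM; blue over green emission ratio from cleaved BLA substrate after 4 h stimulation; 0% = S1P-stimulated wells and 100% = unstimulated DMSO-only wells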
Target sequence (Q99500 whole entry, looked up): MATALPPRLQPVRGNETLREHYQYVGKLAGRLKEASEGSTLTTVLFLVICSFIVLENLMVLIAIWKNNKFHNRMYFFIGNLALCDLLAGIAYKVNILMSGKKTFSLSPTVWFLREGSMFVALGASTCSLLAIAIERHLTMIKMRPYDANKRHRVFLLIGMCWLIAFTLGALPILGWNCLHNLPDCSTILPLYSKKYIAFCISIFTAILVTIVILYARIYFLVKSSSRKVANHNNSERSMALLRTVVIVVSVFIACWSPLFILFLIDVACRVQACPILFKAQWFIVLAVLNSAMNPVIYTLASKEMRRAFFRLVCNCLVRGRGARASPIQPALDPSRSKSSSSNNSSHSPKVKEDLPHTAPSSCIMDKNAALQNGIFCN
The depositor's hits bear a star; . = no result shown. Shown are actives, neighbours in structure and some others; about 1.5% of the full set was active somewhere.

SMILES	Hsp70 act	S1P4 ag	INS promoter inh	S1P4 antagonist	Insulin prom up	S1P3 antag
O=C(NC1CCCCCC1)c1cccs1	0	-2	-22	-2	.	17
Cc1ccc(-c2csc3ncnc(SCc4ccc(C(=O)O)cc4)c23)cc1	0	-1	.	-6	0.59	-1
N=C1C(c2ccccc2)=C(O)CN1c1ccccc1	0	0	.	8	0.5	-8
COc1ccc(S(=O)(=O)N2CCN(c3ccc(C)cc3C)CC2)cc1OC	0	-1	.	1	-0.4	103*
CCCSc1nc2c(cnn2-c2ccccc2)c(=O)[nH]1	0	0	0	-3	1.2	9
CCOC(=O)Cn1c(=O)c(-c2cc(Br)ccc2N)nc2ccccc21	.	0	.	-6	6.8*	-6
COC(=O)c1c(NC(=O)CN2CCC3(O)CCCCC3C2c2ccc(F)cc2)sc(C)c1C (stereo not given)	0	1	-14	-1	-0.1	-15
CCOc1ccc2nc(SCC(=O)NC(=O)C(C)C)sc2c1	0	1	100*	-1	-0.23	-14
C/C(=C\C(=O)O)C12CC3CC(CC(C3)C1)C2	0	-1	-39	-10	1.3	.
CCCSC1=C(C#N)C(c2ccc(Cl)cc2Cl)CC(=O)N1 (stereo not given)	0	1	0	-22	0.51	16
CN(C)c1cccc(C(=O)OCC(=O)Nc2ccccc2Cl)c1	0	1	75*	-11	-0.01	-6
CCN(CC)CCCN1C(=O)C(=O)/C(=C(/O)c2cnn(-c3ccccc3)c2C)C1c1ccncc1 (stereo not given)	0	1	35	22	.	-15
CC(C)(C)c1ccc(OCCNC(=O)Cc2ccc(F)cc2)cc1	0	-1	0	3	-0.44	2
O=C(O)c1cnc2ccccc2n1	0	-1	85*	-15	0.49	6
Cc1ccc2nc(-c3ccccc3O)c(Nc3ccc4c(c3)OCCO4)n2c1	0	4	67*	-13	0.35	5
Cc1nc2ccc(NC(=O)N3CCSCC3)cc2nc1C	0	0	77*	-3	-0.48	.
COc1ccc(/C=N/NC(=O)CSc2ccccc2)cc1OC	0	-1	64*	-9	-0.67	-3
COc1cc2[nH]c(=O)n(CCCCCC(=O)NCCc3c[nH]c4ccccc34)c(=O)c2cc1OC	0	2	67*	-11	.	.
Cc1nn2c(Nc3ccccc3)c3c(nc2c1-c1ccccc1)CCC3	0	0	91*	-21	-0.06	-1
C/C(=N\NC(=O)c1cccc([N+](=O)[O-])c1)c1ccco1	.	2	.	-9	-0.39	-9
c1ccc2sc(SCSc3nc4ccccc4s3)nc2c1	.	1	.	-6	-0.27	-16
COCCCNC(=O)CCn1c(=O)c2ccccc2n(Cc2cccc([N+](=O)[O-])c2)c1=O	0	0	-7	-13	0.4	-9
CN(Cc1ccccc1)C(=O)c1cccc(N2C(=O)NC3CC2(C)Oc2ccccc23)c1 (stereo not given)	0	-2	-28	-9	-0.88	.
COc1ccc2c(OC)cc(-c3ccccc3)nc2c1	0	1	100*	-9	.	.
COc1cc(/C=N/n2c(SC)nnc(C(C)(C)C)c2=O)ccc1O	-1	1	77*	-11	0.94	1
SMILES	Hsp70 act	S1P4 ag	INS promoter inh	S1P4 antagonist	Insulin prom up	S1P3 antag
CC(C)c1cc(C(=O)Nc2ccc3c(c2)OCO3)no1	0	1	80*	-7	0.31	-10
Cc1ccc(NC(=O)C2CC(=O)n3c(nc4ccccc43)N2)cc1Cl (stereo not given)	0	-1	73*	-20	-0.43	-13
O=c1c(Cc2c(F)cccc2Cl)c(O)ccn1C1CCCCCC1	0	2	.	3	1.1	11
COc1cccc(NC(=O)Cc2ccccc2)c1	0	1	73*	-1	0.82	-36
COC(=O)c1c(NC(=O)CCC(=O)O)sc2c1CCCCC2	0	0	.	-13	-0.34	-20
Nc1nc(CN2CCCCCC2)nc(Nc2ccccc2)n1	0	-2	89*	-2	-0.62	.
COc1ccc(CN2C(=O)c3ccccc3C2=O)cc1C(=O)Nc1ccc(C)cc1C	0	0	.	-7	.	12
CCc1sc(/C=C(/C#N)C(N)=S)cc1[N+](=O)[O-]	0	2	.	4	0.19	-7
O=C1N/C(=C/c2ccc(N3CCOCC3)o2)C(=O)N1c1cccc(Cl)c1	5	0	-100	-4	0.4	-15
COc1ccc(/C=N/NC(=O)CSc2ccccn2)cc1OC	.	1	.	2	-0.36	-6
CN1CC=C2C(C#N)=C(N)C(C#N)(C#N)[C@H](c3ccoc3)[C@H]2C1	0	-4	-14	6	.	.
Cc1cc(NC(=O)/C(C#N)=C/c2ccc(-c3ccc(SC(F)F)cc3)o2)n(-c2ccccc2)n1	0	0	27	-7	3.4*	-17
COc1cc(C2=NOC(C(=O)Nc3ccc(C)cc3)C2)cc(OC)c1OC (stereo not given)	0	0	.	-10	0.45	-39
Clc1ccc2c(N/N=C/c3cccnc3)ccnc2c1	0	1	93*	-28	-0.3	-11
CCCS(=O)(=O)N1CCC(C(=O)N2CCOCC2)CC1	0	-2	.	12	4*	-7
Cc1cc(C(F)F)n2nc(C(=O)Nc3ccc(S(=O)(=O)N4CCCCCC4)cc3)nc2n1	0	-1	100*	-7	.	8
Cc1ccccc1/C=N/Nc1ccnc2cc(Cl)ccc12	0	1	80*	-9	-0.27	4
CCCc1cc(C(N)=O)c(NC(=O)c2ccoc2C)s1	0	2	76*	-14	-0.34	2
CSC1=NSC2=NC(=O)/C(=C\c3cccs3)C(=N)N12	0	0	79*	-5	0.03	17
CCn1c(CNC(=O)Cc2ccc(OC)cc2)nnc1SCC(=O)Nc1ccc(C(=O)O)cc1	0	0	.	-4	-0.07	-18
O=C(O)C1CCCN1C(=O)OCc1ccccc1 (stereo not given)	-1	1	-50	-8	0.27	15
CCCc1cc(C(=O)Nc2sc(C)c(CC)c2C#N)no1	0	-1	70*	-16	1.2	-6
NNC(=O)c1nnn(-c2nonc2N)c1-c1cccs1	0	0	-66	-5	0.32	.
O=C(Nc1ccn(Cc2ccc(Cl)cc2)n1)c1ccc2c(c1)OCO2	0	-1	77*	-21	0.22	-9
O=[N+]([O-])c1ccc(CSc2nc3ccccc3o2)cc1	0	1	.	4	0.25	.
SMILES	Hsp70 act	S1P4 ag	INS promoter inh	S1P4 antagonist	Insulin prom up	S1P3 antag
CCC(CC)NC(=O)c1cccc(Br)c1	0	-1	88*	5	-0.44	-3
CCCC1C(C#N)=C(N)Oc2n[nH]c(C(C)(C)C)c21 (stereo not given)	0	-2	.	-12	0.09	6
C=CCNC(=O)COC(=O)c1ccc(C)c(NC(=O)c2ccco2)c1	0	-1	73*	-3	-0.03	4
CCOc1ccc(C(=O)OCC(=O)NC(C)C)cc1	0	0	67	-3	-0.08	-4
CCOc1ccc(NC(=O)c2cnccn2)cc1	0	-3	94*	-13	0.38	.
CCOc1ccc(Br)cc1CC(=O)O	0	4	81*	10	.	.
